± gives the uncertainty stated by the source.
System: HEK293T-Rex ERSE-FLuc
Assay: ERSE-FLuc reporter activation, triplicate confirmation, relative to 500 nM thapsigargin (% of thapsigargin); higher = stronger ATF6/ERSE reporter activation
Conditions: 6.8 µM; 18 h; screen: confirmation
Description: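 HEK293T-Rex cells stably expressing the ERSE-firefly luciferase (BiP promoter, ATF6-preferring) or XBP1-splicing Renilla luciferase (IRE1/XBP1s) reporter, 1536-well plates, compound at 6.8 µM for 18 hr at 37 °C; luminescence read […] and expressed as % activation = 100*(compound - median DMSO)/(median 500 nM thapsigargin - median DMSO). Primary screen was single-pass; confirmation screen in triplicate (mean ± SD).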

SMILES	ERSE-FLuc reporter activation
COc1ccc2c(Cl)c(C(=O)Nc3ccccc3C(N)=O)sc2c1	31.6 ± 1.1
COc1ccc(NC(=O)/C(Cl)=C\c2ccccc2)cc1	28.6 ± 2.2
Cc1ccc(C)c(/C=N/Nc2nncc3ccccc23)c1	29.7 ± 1.9
O=[N+]([O-])c1ccc(N/N=C/c2ccccc2O)cc1	20.7 ± 2.3
COCCNC(=O)c1cc(-c2cccs2)on1	27.4 ± 2.4
Cc1cc(C)nc(/N=C(\N)Nc2ccc(OCc3ccccc3)cc2)n1	53.1 ± 14
CN1C(=O)/C(=C\c2ccc(O)c(O)c2)SC1=S	25.2 ± 1.4
CCCCNNC(=O)c1ccc(Br)cc1	60.9 ± 6
N#C/C(=C/c1ccc(O)c(O)c1)c1nc2ccccc2[nH]1	29.7 ± 1.1
O=C(/C=C/c1ccccc1)Nc1ccc(Cl)cn1	27.9 ± 6.3
CCOc1ccc(NC(=O)c2cccc(F)c2)c([N+](=O)[O-])c1	25.9 ± 2.4
COc1ccc(-c2cnnc(N/N=C/c3ccc(O)c(O)c3)n2)cc1	35.9 ± 7.5
Cc1ccccc1-c1cc(=O)c2cc(Cl)ccc2o1	25.5 ± 3.8
CCCNc1ccnc(N2CCc3ccccc3C2)n1	25.7 ± 11
CCCc1cc(C(=O)Nc2cc(C)ccc2O)no1	83.4 ± 6.3
CCOc1cccc(C(=O)Nc2ccc(-c3nc4ccc(C(=O)c5ccccc5)cc4[nH]3)cc2)c1	28.6 ± 4.7
O=c1/c(=C/c2ccc(O)c(O)c2)sc2nc3ccccc3n12	37.5 ± 3.7
COc1ccc(-c2nn(-c3ccccc3)cc2/C=C/C(=O)O)cc1[N+](=O)[O-]	31.7 ± 4.4
O=C(NC1CCCC1)c1cc(-c2cccs2)on1	25.7 ± 2.1
COc1ccccc1OCC(=O)Nc1cc(C)ccc1O	33.1 ± 6.4

SMILES	ERSE-FLuc reporter activation
O=C1N/C(=C\c2ccc(O)cc2)C(O)=C1C=NCc1ccccc1	27.6 ± 6.4
Cc1cc2nc(-c3ccc(SCC#N)nc3)[nH]c2cc1C	26.8 ± 1.7
O=C(COC(=O)c1ccc(O)c(O)c1)Nc1nc(-c2ccccc2)cs1	39.3 ± 5.9
C(=N/Nc1nnc2c(n1)[nH]c1ccccc12)/c1c[nH]c2ccccc12	29.6 ± 8
O=C(Nc1ccc(O)cc1)c1c(O)c2c([nH]c1=O)CCCC2	29.7 ± 1.1
COc1ccc(/C=C(\C#N)c2nc3ccccc3n2C)cc1	38.1 ± 7.2
CCCNC(=O)c1ccc2nc(-c3ccc4[nH]ccc4c3)sc2c1	33.4 ± 9.7
Cc1cc(C)nc(/N=C(\N)Nc2ccc(OCCC(C)C)cc2)n1	58.2 ± 6.3
Cc1ccc(O)c(NC(=O)CSc2ccccc2)c1	51.1 ± 12
Oc1cccc(/C=N/Nc2ccc(Cl)nn2)c1O	35 ± 6
O=C(N/N=C/c1ccc2c(c1)OCO2)c1cccc(F)c1	27.1 ± 2.4
N/C(=N\N=C\c1ccc(O)c(O)c1)c1nonc1N	71.1 ± 7.1
O=c1[nH]c(COc2ccccc2)nc2sc3c(c12)CCCC3	39 ± 5.3
CCC(=O)N(Cc1cc2cc(C)ccc2n2nnnc12)C1CCCC1	33.5 ± 2.4
O=C(N/N=C/c1cccc(O)c1O)c1ccccn1	37.9 ± 9.1
CCCCCOc1ccc(N/C(N)=N/c2nc(C)cc(C)n2)cc1	110 ± 12
Cc1ccc(C(=O)Nc2ccccc2N)cc1	56.8 ± 4.5
Oc1ccccc1/C=N\Nc1nc2ccccc2o1	26.6 ± 4.4
CC(=Nc1ccc(O)cc1)c1sc2ccccc2c1O	27.4 ± 4.2
CCCCCC(=O)Nc1ccc(C(=O)Nc2ccccc2O)cc1	44.9 ± 11

From the supplement of paper PMC4954754
